The results in this text go back to PubChem BioAssay (EPA / NIEHS).

Active and inactive are the calls of the source. The calls were made as follows: active = hit-call score of the fitted dose curve at least 0.9, where 1 is the maximum; inactive = score below 0.9.

The nature of this assay: ATG_E_Box_CIS: Attagene CIS-FACTORIAL HepG2 Assay for human Enhancer Box (E-box) (AID 2282936). The following applies: HepG2 E-box cis-reporter transcription, actives raise or lower the signal. The procedure, abridged: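 DMSO served as negative control and baseline for bidirectional fitting. Human hepatoma HepG2 cells, transiently transfected with cis-reporter constructs, were dosed 24 h; reporter mRNA read by RT-PCR and capillary electrophoresis.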
For the molecule `O=C(N[C@@H](Cc1ccccc1)[C@@H](O)C(=O)N1C[C@@H](O)[C@@H](O)C1)c1cc2cc(Cl)ccc2[nH]1`, the AC50 (usually the midpoint of the concentration-response curve, whichever way the signal moves) is 165 µM (active).
Turning to `CCCCCCCCCCCCCCCC`, the result was inactive.
For the molecule `Cc1ccc(C)c(C)c1`, the outcome was inactive.
On the same count and under the same terms, the same measure for `C=CCOC(=O)c1ccccc1C(=O)OCC=C`: “inactive”; for `CCCCCCCCCCC`: “inactive”.
Take `COc1cc(-c2nc(NC(=O)c3cc4cc(C)cc(C)c4n3CC(=O)O)sc2CCC2CCCCC2)c(OC)cc1Cl`: the AC50 was 25.6 µM (active).
With `Cc1cc(NC(=O)C(=O)O)cc(C)c1Oc1ccc(O)c2c1CCC2`, the result was inactive.
For `O=C(OCCCCCOC(=O)c1ccccc1)c1ccccc1`, the outcome was inactive.
Turning to `COC(=O)c1ccc(O)cc1`, the result was inactive.
`CCCCCCCC=O`: the result was inactive.
For `CCCCC(CC)COC(=O)CC(C(=O)OCC(CC)CCCC)S(=O)(=O)O` (stereo not given), the result was inactive.
The same measure, in the same setting: the same measure for `C[Si]1(C)O[Si](C)(C)O[Si](C)(C)O[Si](C)(C)O1`: “inactive”; for `C=CCc1ccc(O)c(OC)c1`: “inactive”.
Take `NS(=O)(=O)c1cc2c(cc1Cl)NCNS2(=O)=O`: the outcome was inactive.
Consider `COc1cc(/C=C/C(=O)CC(=O)/C=C/c2ccc(O)c(OC)c2)ccc1O`, for which the AC50 is 45.8 µM (active).
`CCOC(=O)CCC(=O)OCC`: the outcome was inactive.
The same measure, in the same setting: next, `CC(CO)OC(C)CO` (stereo not given) (tested in a mixture with another compound): “inactive”; `O=C(O)CCCCC(=O)O`: “inactive”.
On the same count and under the same terms, the same measure for `Cc1cc(=O)[nH]c(=S)[nH]1`: “inactive”; for `Cc1nc(-c2ccc3c(c2)CCN(CCC2CCC(NC(=O)/C=C/c4ccc(F)cc4)CC2)CC3)no1` (stereo not given): “inactive”; for `Oc1ccc2c(c1)OC[C@@H](N1CCC(O)(c3ccc(F)cc3)CC1)[C@H]2O`: “inactive”.
With `NCC1(Cc2noc(=O)[nH]2)CCCCC1`, the result was inactive.
On the same count and under the same terms, next, `NCCO`: “inactive”; `CC1=C(/C=C/C(C)=C/C=C/C(C)=C/CO)C(C)(C)CCC1`: “inactive”; `Cc1cccc([N+](=O)[O-])c1C`: “inactive”.
For `CCCCCCCCCCCCCO`, the AC50 was 21.8 µM (active).
Turning to `Cc1ccc(C(C)C)c(O)c1`, the outcome was inactive.
For `Nc1ccc(S(=O)(=O)c2ccc(N)cc2)cc1`, the result was inactive.
The same measure, in the same setting: the same measure for `Nc1nc(N)c2nc(CNc3ccc(C(=O)N[C@@H](CCC(=O)O)C(=O)O)cc3)cnc2n1`: “inactive”; for `CCCCc1ccc2c(n1)[C@@H](c1ccc(OC)cc1C[C@H](C)C(=O)O)[C@H](C(=O)O)[C@H]2c1ccc2c(c1)OCO2`: “inactive”.
